Records with an inconclusive call do not appear. Where a call stands in place of a potency, no number is given. Calls of active or inactive are those of the source. Calls follow the shape of the dose curve; as a rule, active = well fitted inhibition curve with a large enough effect; inconclusive = small, poorly fitted or top-dose-only effect; inactive = no such curve, though single readings can be large or run the other way.
Molecular target: Protein phosphatase 1D (Homo sapiens) (UniProt O15297)
Sequence (O15297 whole entry, looked up): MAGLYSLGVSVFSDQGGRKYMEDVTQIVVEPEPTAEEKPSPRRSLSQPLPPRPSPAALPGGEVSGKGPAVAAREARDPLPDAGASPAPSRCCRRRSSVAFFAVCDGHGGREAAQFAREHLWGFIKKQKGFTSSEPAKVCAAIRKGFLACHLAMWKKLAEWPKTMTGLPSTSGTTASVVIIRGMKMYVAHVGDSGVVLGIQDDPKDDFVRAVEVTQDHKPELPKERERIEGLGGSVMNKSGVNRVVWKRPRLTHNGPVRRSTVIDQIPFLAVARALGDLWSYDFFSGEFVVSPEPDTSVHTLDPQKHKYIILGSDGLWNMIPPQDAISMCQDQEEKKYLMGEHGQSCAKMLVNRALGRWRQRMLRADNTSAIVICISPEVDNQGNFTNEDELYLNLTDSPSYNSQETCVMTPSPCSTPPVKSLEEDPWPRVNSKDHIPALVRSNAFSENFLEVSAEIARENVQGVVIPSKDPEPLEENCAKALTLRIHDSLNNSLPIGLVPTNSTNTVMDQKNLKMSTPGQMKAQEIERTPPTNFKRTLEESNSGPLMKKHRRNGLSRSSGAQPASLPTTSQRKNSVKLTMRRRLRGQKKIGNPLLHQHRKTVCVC
Experiment: RapidFire Mass Spectrometry qHTS Assay for Modulators of WT P53-Induced Phosphatase 1 (WIP1) (AID 1347424);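 also: amount of dephosphorylated VEPPL-S-QETFS peptide product formed by WIP1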; also: potency is read from the fitted curve at half-maximal effect
Details: WIP1 dephosphorylation of phosphopeptide, RapidFire MS; series mostly up to 63 µM
Method in brief: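 10 nM WIP1 preincubated with compounds 1 hr at room temperature in pH 7.5 Tris buffer with 30 mM MgCl2, 1 mM TCEP; 2 uM VEPPL-pS-QETFS phosphopeptide for 5 min, formic acid quench; dephosphorylated product quantified by RapidFire MS against labelled standard.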
For `COc1cc(C(=O)NS(=O)(=O)c2ccccc2C)ccc1Cc1cn(C)c2ccc(NC(=O)OC3CCCC3)cc12`, the Potency was 15.8 µM (active).
In the case of `Cc1nc2ccc(CN(C)c3ccc(C(=O)N[C@@H](CCC(=O)O)C(=O)O)s3)cc2c(=O)[nH]1`, the Potency is reported as “inactive”.
With `CC(=O)SC[C@@H](C)C(=O)N1CCC[C@H]1C(=O)N[C@@H](Cc1ccccc1)C(=O)O` the Potency was “inactive”.

Test system: not listed separately
Experiment: Primary qHTS for inhibitors of La Crosse Virus (LACV) - induced cell death in SH-SY5Y cells (AID 1508616);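 also: top concentration of the series differs between compounds; higher means more rescue of cells from virus-induced death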
Details: SH-SY5Y LACV cytopathicity rescue, ATP luminescence, 6 d; series mostly up to 4.29 µM
Method in brief: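 Readout was luminescence from ATPLite 1step added after a 6-day LACV infection (0.01 MOI) of SH-SY5Y cells that had received pin-transferred compound 24 hr after seeding.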
For `O=c1c2ccccc2nc2n1CCc1c-2[nH]c2ccccc12`, the outcome was “inactive”.
For `COc1cc(C(=O)NS(=O)(=O)c2ccccc2C)ccc1Cc1cn(C)c2ccc(NC(=O)OC3CCCC3)cc12`, the outcome was “inactive”.
In the case of `Cc1nc2ccc(CN(C)c3ccc(C(=O)N[C@@H](CCC(=O)O)C(=O)O)s3)cc2c(=O)[nH]1`, the outcome is reported as “inactive”.
In the case of `CC(=O)SC[C@@H](C)C(=O)N1CCC[C@H]1C(=O)N[C@@H](Cc1ccccc1)C(=O)O`, the outcome is reported as “inactive”.
